Cruzain inh Det – blocks cruzain activity in presence of Triton detergent. actives 0.43% (n = 200,000). purified cruzain, Z-FR-AMC fluorescence, 0.01% Triton. Potency, µM, inactives show max response, negative = inhibition, usual class: inhibitors. P25779;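 also: plate controls were neutral wells for no effect and buffer without enzyme for full effect; nearly all actives have a fitted effect of over 40% in size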
Target sequence (P25779 123-467 limits assumed): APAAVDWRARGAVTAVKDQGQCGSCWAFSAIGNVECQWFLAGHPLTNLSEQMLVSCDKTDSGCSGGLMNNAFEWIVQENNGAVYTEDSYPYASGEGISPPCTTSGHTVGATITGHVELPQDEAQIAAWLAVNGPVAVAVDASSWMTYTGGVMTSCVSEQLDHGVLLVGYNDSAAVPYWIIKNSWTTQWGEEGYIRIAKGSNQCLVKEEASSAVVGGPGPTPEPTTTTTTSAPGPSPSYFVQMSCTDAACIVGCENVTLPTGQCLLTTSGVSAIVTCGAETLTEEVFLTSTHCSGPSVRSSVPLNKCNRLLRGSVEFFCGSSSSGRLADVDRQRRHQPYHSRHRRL
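Steps: dispense cruzain (1.5 nM final) in acetate buffer pH 5.5 with DTT and 0.01% Triton X-100; pin-transfer compounds; incubate 15 min RT; add Z-FR-AMC (2 uM final); read fluorescence every 30 s, using the 60 s intensity change.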
Cruzain inh noDet – inhibitors of Trypanosoma cruzi cruzain without detergent | P25779 | actives 2.3% (n = 200,000) | purified cruzain, Z-FR-AMC fluorescence, no detergent | Potency, µM, without a hit: max response, negative = inhibition, usual class: inhibitors;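 also: plate controls were enzyme without inhibitor for no effect and buffer without enzyme for full effect; nearly all actives have a fitted effect of over 40% in size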
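Detergent-free condition (0.00005% Triton X-100) in acetate buffer pH 5.5 with DTT. 1.5 nM enzyme and compound were pre-mixed 15 min, then 2 uM Z-FR-AMC substrate added; reaction progress from fluorescence change between first and third reads (60 s).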
An asterisk follows results filed as active. Rows were chosen to be rich in hits. Some 2.4% of all compounds tested hit in one or more screens of this group. Calls follow the shape of the dose curve; as a rule, active = well fitted curve in the direction sought with a large enough effect; inconclusive = small, poorly fitted or top-dose-only effect, or another doubt; inactive = no such curve, though single readings can be large; an effect the other way counts as inactive or inconclusive. Potency is read from the fitted curve at half-maximal effect.

How did CCOC(=O)c1c(C)[nH]c(C2=NNC(=Nc3cccc(Cl)c3)SC2)c1C do in these assays?
Cruzain inh Det: 1%; Cruzain inh noDet: 16µM*

What do the screens show for `CCCCN=C1NN=C(c2cc3ccccc3o2)CS1`?
Cruzain inh Det: -9%; Cruzain inh noDet: 7.9µM*

How did CC(C)OCCCNC(=O)CN1C(=O)COc2ccc(S(=O)(=O)N3CCOCC3)cc21 do in these assays?
Cruzain inh Det: 0%; Cruzain inh noDet: 0%

What do the screens show for `CCOC(=O)c1ccc(NC(=O)Cc2coc3cc(C)cc(C)c23)cc1`?
Cruzain inh Det: -8%; Cruzain inh noDet: -10%

What do the screens show for `COCCn1c(=O)cnc2cnc(Nc3ccccc3)nc21`?
Cruzain inh Det: -7%; Cruzain inh noDet: -9%

What do the screens show for `CCOC(=O)/C(=C\Nc1ccccc1C(F)(F)F)Sc1ncc(C(F)(F)F)cc1Cl`?
Cruzain inh Det: -3%; Cruzain inh noDet: inconclusive

What do the screens show for `COc1cccc(NC(=O)CSc2nc3c([nH]c4ccccc43)c(=O)n2-c2ccccc2)c1`?
Cruzain inh Det: -6%; Cruzain inh noDet: inconclusive

Results for CCn1c(NC(=S)Nc2ccccc2)nc2ccccc21 ?
Cruzain inh Det: -2%; Cruzain inh noDet: 25µM*

What do the screens show for `Cc1cc2oc(C(=O)Nc3ccc(S(=O)(=O)N4CCCCCC4)cc3)cc(=O)c2cc1C`?
Cruzain inh Det: -1%; Cruzain inh noDet: -14%

How did COc1cccc(C(=O)Nc2nc(-c3ccc(S(=O)(=O)N4CCOCC4)cc3)cs2)c1 do in these assays?
Cruzain inh Det: 0%; Cruzain inh noDet: inconclusive

Results for CCOC(=O)C1=C(N)n2c(s/c(=C\c3cccnc3)c2=O)=C(C(=O)OCC)C1c1cccnc1 (stereo not given) ?
Cruzain inh Det: -2%; Cruzain inh noDet: inconclusive

Results for Cc1nc(NC(=O)/C=C/c2ccccc2)sc1C(=O)Nc1ccccc1Cl ?
Cruzain inh Det: -3%; Cruzain inh noDet: 10µM*

Results for CCCC(C)C(=O)Nc1nc(C)c(-c2csc(Nc3cc(OC)ccc3OC)n2)s1 (stereo not given) ?
Cruzain inh Det: -2%; Cruzain inh noDet: inconclusive

Results for CCSc1nc2c(c(=O)[nH]1)C(c1cccnc1)C(C(=O)OC)=C(C)N2 (stereo not given) ?
Cruzain inh Det: -2%; Cruzain inh noDet: -6%

How did N#CNC(=Nc1ccc(F)cc1)SCc1ccccc1 do in these assays?
Cruzain inh Det: 2%; Cruzain inh noDet: 25µM*

How did COc1ccc(N2CCN(c3oc(Cc4cccc5ccccc45)nc3C#N)CC2)cc1 do in these assays?
Cruzain inh Det: 3%; Cruzain inh noDet: 16µM*

What do the screens show for `COc1ccccc1N1Cc2ccccc2C1`?
Cruzain inh Det: -4%; Cruzain inh noDet: 16µM*

Results for N#Cc1c(-c2ccccc2)cc(-c2ccccc2)nc1SCC(O)CS(=O)(=O)Cc1ccc(Cl)cc1 (stereo not given) ?
Cruzain inh Det: -5%; Cruzain inh noDet: 7.9µM*

What do the screens show for `O=C(c1ccc2c(c1)N(Cc1ccc(F)cc1)C(=O)c1ccccc1S2(=O)=O)N1CCC(Cc2ccccc2)CC1`?
Cruzain inh Det: 1%; Cruzain inh noDet: -5%

What do the screens show for `Cc1cccc(C)c1NC(=O)Cn1nnc(-c2ccc(N3CCOCC3)cc2)n1`?
Cruzain inh Det: -4%; Cruzain inh noDet: 20µM*

What do the screens show for `O=C(CNC(=O)c1ccc(Cl)cc1Cl)OCc1nc2ccccc2s1`?
Cruzain inh Det: 7.9µM*; Cruzain inh noDet: 4µM*

How did COc1ccc(NC(=O)c2sc3nc(C)c(C(=O)Nc4ccc(C)cc4C)c(-c4ccc(C)o4)c3c2N)cc1 do in these assays?
Cruzain inh Det: -4%; Cruzain inh noDet: 8%

How did COc1ccc(NC(=O)CSC2=Nc3ccccc3C3=NC(Cc4ccccc4)C(=O)N23)cc1Cl (stereo not given) do in these assays?
Cruzain inh Det: -4%; Cruzain inh noDet: 16µM*

How did COc1ccc(C2c3c(n(C)c4ccccc34)C(=O)N2CC(=O)Nc2ccc(C)c(Cl)c2)cc1 (stereo not given) do in these assays?
Cruzain inh Det: -4%; Cruzain inh noDet: inconclusive

Results for Cc1cccc(Cn2c(C)c(CNC3CCCCC3)c(C(=O)O)c2C)c1 ?
Cruzain inh Det: -2%; Cruzain inh noDet: 4%

What do the screens show for `O=C(/C=C/c1ccc(O)cc1)c1ccc(NC2=C(N3CCCCC3)C(=O)c3ccccc3C2=O)cc1`?
Cruzain inh Det: -6%; Cruzain inh noDet: 13µM*

Results for CCCCOc1ccc(C(=O)N(Cc2nc(-c3ccc(Cl)cc3)no2)C(C)C)cc1 ?
Cruzain inh Det: -8%; Cruzain inh noDet: -22%

What do the screens show for `Cc1ccc2oc(-c3cccc(NC(=S)NC(=O)c4cccs4)c3)nc2c1`?
Cruzain inh Det: 0%; Cruzain inh noDet: inconclusive

How did Clc1ccc(C2=Nn3c(nnc3-c3cccs3)SC2)cc1 do in these assays?
Cruzain inh Det: -9%; Cruzain inh noDet: 7.9µM*

How did CCOC(=O)c1[nH]c2ccccc2c1NC(=O)c1ccc(Br)cc1 do in these assays?
Cruzain inh Det: -1%; Cruzain inh noDet: -6%

How did Fc1ccc(-c2noc3ncnc(Nc4ccc(F)cc4F)c23)cc1 do in these assays?
Cruzain inh Det: -7%; Cruzain inh noDet: 1%

Results for O=c1c2c3c(sc2ncn1Cc1ccc(F)cc1)CCC3 ?
Cruzain inh Det: -2%; Cruzain inh noDet: 7.9µM*

How did CCc1ccc(NC(=O)CC2C(=O)N(c3ccc(Cl)cc3)C(=O)N2Cc2ccco2)cc1 (stereo not given) do in these assays?
Cruzain inh Det: -10%; Cruzain inh noDet: -17%

What do the screens show for `N#Cc1c(NC(=O)CSc2nnc(-c3ccccc3O)n2-c2ccccc2)sc2c1CCCC2`?
Cruzain inh Det: 3%; Cruzain inh noDet: 4µM*

Results for Cc1ccc(C(=O)NC(=C(Cl)Cl)S(=O)(=O)c2ccc(C)cc2)cc1 ?
Cruzain inh Det: -2%; Cruzain inh noDet: 11%

Results for COc1cc(Cl)c(S(=O)(=O)NCCc2c(C)[nH]c3c(C)cccc23)cc1Cl ?
Cruzain inh Det: -16%; Cruzain inh noDet: -5%

How did COC(=O)c1c(-c2cccs2)csc1NC(=O)COc1ccc(C)cc1 do in these assays?
Cruzain inh Det: 0%; Cruzain inh noDet: -17%

How did O=C(NCCc1ccc(Cl)cc1)c1ccc2c(c1)N(Cc1ccccc1)CCS2 do in these assays?
Cruzain inh Det: -5%; Cruzain inh noDet: -24%

How did COc1ccc(Br)cc1CNC(=O)C1CCCCN1S(=O)(=O)c1ccc(F)cc1 (stereo not given) do in these assays?
Cruzain inh Det: -3%; Cruzain inh noDet: -3%

What do the screens show for `O=C(NCc1ccco1)c1ccc(Cn2c(=O)c3ccccc3n(Cc3cccc(Cl)c3)c2=O)cc1`?
Cruzain inh Det: 1%; Cruzain inh noDet: inconclusive

Results for Cc1sc2cc3c(c(C(=O)c4ccccc4)[n+]2c1C)-c1cccc2cccc-3c12 ?
Cruzain inh Det: -16%; Cruzain inh noDet: -29%

Results for c1cncc(-c2nc(-c3ccc4c(c3)OCO4)cs2)c1 ?
Cruzain inh Det: -12%; Cruzain inh noDet: -8%

What do the screens show for `COc1cccc([C@@H]2Oc3ccc(OC)cc3C[C@H]2OC(=O)Nc2ccc(OC(F)F)cc2)c1`?
Cruzain inh Det: 3%; Cruzain inh noDet: -1%

What do the screens show for `C=C(C)C(O)/C=C/c1ccc(Br)cc1` (stereo not given)?
Cruzain inh Det: -2%; Cruzain inh noDet: -1%

What do the screens show for `C[C@]1(c2ccccc2)OC(C(=O)O)=CC1=O`?
Cruzain inh Det: 0%; Cruzain inh noDet: 0%

How did CC(C)(C)c1ccc(S(=O)(=O)c2cn(CC(=O)Nc3ccccc3)c3ccccc3c2=O)cc1 do in these assays?
Cruzain inh Det: -4%; Cruzain inh noDet: -4%

How did CCNc1ncc2ncc(=O)n(C[C@H]3CCCO3)c2n1 do in these assays?
Cruzain inh Det: -15%; Cruzain inh noDet: -14%

How did Cc1cc(C)cc(NC(=O)CN(c2cccc(C)c2C)S(=O)(=O)c2ccccc2)c1 do in these assays?
Cruzain inh Det: -7%; Cruzain inh noDet: inconclusive

Results for Cc1cccc(-n2c(SCC(=O)Nc3ccccc3C)nc3c(oc4ccccc43)c2=O)c1 ?
Cruzain inh Det: -2%; Cruzain inh noDet: -8%
